The nature of experiment [1]: yeast TOR pathway RPL19A-GFP modulators, primary screen, cell-based, S. cerevisiae, multiplex flow cytometry (AID 1862; in the data active = percent of DMSO control GFP below about 86%;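 note: lower values mimic rapamycin by blocking the RPL19A rise seen in DMSO cells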). The following applies: S. cerevisiae RPL19A-GFP strain, flow cytometry fluorescence, 3 h; at 10 µM; stronger effect = lower value. A general note: A flow cytometer gives signals particle by particle.
A short description of experiment [2]: modulators of MEP2-GFP levels in yeast, primary screen, S. cerevisiae, multiplex flow cytometry (AID 1867;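 active = GFP response, as percent of the DMSO control, above the screen-wide mean plus 3 SD, about 139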;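 note: median GFP channel fluorescence of barcode-gated MEP2-GFP cells measured by flow cytometry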). Particulars: S. cerevisiae MEP2-GFP strain, 3 h, at 10 µM, stronger effect = higher value, 100% means same as DMSO wells.
Experiment [3] is described as follows: modulators of CIT2-GFP expression in yeast, primary screen, S. cerevisiae, GFP fusion, multiplex flow cytometry (AID 1870;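 active = percent response above a set limit, the screen-wide mean plus 3 SD, cut at about 130% in these data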;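 note: barcoded CIT2-GFP strain pooled with four other GFP strains with rapamycin as positive control; median GFP fluorescence per well over plate mean of DMSO wells so 100% = DMSO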). Particulars: 3 h, at 10 µM, stronger effect = higher value.
Experiment [4] in a line: modulators of LAP4-GFP expression in yeast, primary screen, S. cerevisiae, multiplex flow cytometry (AID 1873;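 active = GFP signal, as percent of the solvent control, above the screen mean plus 3 SD, about 149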). Particulars: 3 h, at 10 µM, stronger effect = higher value.
A short description of experiment [5]: modulators of AGP1-GFP expression in yeast TOR pathway, primary screen, cell-based, multiplex flow cytometry, S. cerevisiae (AID 1887;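 active = GFP signal above the screen-wide mean plus 3 SD, that is over about 124.5% of the solvent control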;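 note: AGP1-GFP fusion strain of S. cerevisiae within a five-strain barcoded multiplex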). Particulars: 3 h, at 10 µM, stronger effect = higher value.
Experiment [6] is described as follows: inhibitors of CD8+ T cell-vesicle binding, pilot screen, LFA-1/ICAM-1 modulator project, MLPCN validation set, flow cytometry (AID 2523;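 active = response below a set limit, under 55% cells CD8-positive and vesicle-bound, and CD8 cells' 90th-percentile brightness under 279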;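 for vesicle binding response: mean PE anti-B7-1 fluorescence of CD8+ cells relative to row control; 100% = QL9-loaded vesicles with DMSO vehicle in the same plate row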). The following applies: 2C mouse CD8+ T cells, at 7 µM, stronger effect = lower value; double positive events: measured here: CD8+/vesicle+ event percentage.
For experiment [7], the target named is Integrin beta-1 (Homo sapiens) + Integrin alpha-4 (Homo sapiens) (UniProt P13612+P05556). The experiment in a line: inhibition of HUTS-21 binding to VLA-4, pilot screen, VLA-4 allosteric modulator project, U937 cells, HUTS-21 mAb, flow cytometry, validation set (AID 2674;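 active = inhibition above 50%, about 3 SD of the validation set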;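 note: antibody binding induced by the VLA-4 ligand LDV present at three times its Kd; 0% = LDV ligand with antibody and no compound and 100% = antibody without LDV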). Particulars: HUTS-21 LIBS mAb binding, at 6.7 µM, stronger effect = higher value, binding induced by LDV ligand.
Chain of Integrin beta-1 (Homo sapiens) + Integrin alpha-4 (Homo sapiens) (P05556 whole entry, looked up): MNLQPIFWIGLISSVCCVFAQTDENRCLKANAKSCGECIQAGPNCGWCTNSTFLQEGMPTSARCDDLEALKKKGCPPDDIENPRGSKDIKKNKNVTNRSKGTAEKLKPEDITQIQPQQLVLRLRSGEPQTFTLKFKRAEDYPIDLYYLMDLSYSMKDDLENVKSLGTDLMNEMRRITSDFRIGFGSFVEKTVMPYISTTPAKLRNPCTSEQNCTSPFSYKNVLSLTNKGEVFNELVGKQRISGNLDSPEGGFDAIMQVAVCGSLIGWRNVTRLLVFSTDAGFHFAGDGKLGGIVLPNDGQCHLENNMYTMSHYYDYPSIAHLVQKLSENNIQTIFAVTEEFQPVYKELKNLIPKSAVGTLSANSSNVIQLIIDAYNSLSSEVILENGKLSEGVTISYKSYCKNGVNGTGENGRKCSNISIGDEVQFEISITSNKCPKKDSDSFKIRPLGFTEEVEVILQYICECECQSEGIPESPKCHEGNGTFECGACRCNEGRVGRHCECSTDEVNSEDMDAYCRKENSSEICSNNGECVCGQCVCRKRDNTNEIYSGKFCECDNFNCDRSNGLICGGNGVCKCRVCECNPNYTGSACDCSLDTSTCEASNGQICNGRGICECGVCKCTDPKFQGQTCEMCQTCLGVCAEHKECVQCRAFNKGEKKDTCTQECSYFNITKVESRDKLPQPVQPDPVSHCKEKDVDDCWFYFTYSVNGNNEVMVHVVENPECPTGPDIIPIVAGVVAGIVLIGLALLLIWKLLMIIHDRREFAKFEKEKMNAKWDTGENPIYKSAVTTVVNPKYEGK
Chain of Integrin beta-1 (Homo sapiens) + Integrin alpha-4 (Homo sapiens) (P13612 whole entry, looked up): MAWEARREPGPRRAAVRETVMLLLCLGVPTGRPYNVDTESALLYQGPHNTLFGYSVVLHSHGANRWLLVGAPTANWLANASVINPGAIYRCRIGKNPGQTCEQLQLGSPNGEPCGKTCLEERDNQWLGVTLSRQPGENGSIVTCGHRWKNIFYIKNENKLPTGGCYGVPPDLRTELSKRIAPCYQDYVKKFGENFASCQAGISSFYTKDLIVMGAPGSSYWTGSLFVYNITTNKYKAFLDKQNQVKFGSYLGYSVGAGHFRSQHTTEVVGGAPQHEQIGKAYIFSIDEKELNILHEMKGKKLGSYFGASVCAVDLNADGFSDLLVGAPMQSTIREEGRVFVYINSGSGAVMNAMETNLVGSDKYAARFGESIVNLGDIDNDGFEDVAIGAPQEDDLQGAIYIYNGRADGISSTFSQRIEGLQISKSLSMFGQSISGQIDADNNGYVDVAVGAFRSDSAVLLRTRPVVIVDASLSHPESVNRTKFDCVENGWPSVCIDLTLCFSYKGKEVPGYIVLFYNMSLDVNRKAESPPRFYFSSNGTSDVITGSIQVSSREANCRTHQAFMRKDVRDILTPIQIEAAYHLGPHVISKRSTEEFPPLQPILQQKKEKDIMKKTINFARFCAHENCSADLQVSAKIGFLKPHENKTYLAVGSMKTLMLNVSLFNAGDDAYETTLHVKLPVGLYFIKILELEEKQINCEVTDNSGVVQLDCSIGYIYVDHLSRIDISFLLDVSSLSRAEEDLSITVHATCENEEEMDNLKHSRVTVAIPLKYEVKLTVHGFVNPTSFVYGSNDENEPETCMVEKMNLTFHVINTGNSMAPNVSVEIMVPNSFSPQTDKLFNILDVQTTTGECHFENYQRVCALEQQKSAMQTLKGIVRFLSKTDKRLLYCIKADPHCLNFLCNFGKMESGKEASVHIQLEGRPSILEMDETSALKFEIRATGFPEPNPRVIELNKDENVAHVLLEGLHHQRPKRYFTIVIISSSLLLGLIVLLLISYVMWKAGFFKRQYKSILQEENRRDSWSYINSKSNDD

A short description of experiment [8]: superoxide lowering in aged yeast cells, pilot screen, validation compound set (AID 2706;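 active = superoxide response below 65% of plate, a cut near 3 SD across the whole screen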;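 note: yeast exposed to compound for one week at 30 degrees C before staining; 100% = mean of all compound wells on the same plate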). Particulars: S. cerevisiae aging, superoxide DHE fluorescence; at 10 µM, stronger effect = lower value.
The target in experiment [9] is Beta-adrenergic receptor kinase 1 (Homo sapiens) (UniProt P25098). The experiment in a line: GRK2 binders displacing RNA aptamer, biochemical, validation, human GRK2, bead flow cytometry (AID 488806;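 active = aptamer binding inhibition above 30%, about 3 SD of noise from non-fluorescent compounds; inactive = inhibition at or below 30%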). Particulars: bead-bound GRK2, FAM-aptamer displacement, at 10 µM, stronger effect = higher value.
Chain of Beta-adrenergic receptor kinase 1 (Homo sapiens) (P25098 whole entry, looked up): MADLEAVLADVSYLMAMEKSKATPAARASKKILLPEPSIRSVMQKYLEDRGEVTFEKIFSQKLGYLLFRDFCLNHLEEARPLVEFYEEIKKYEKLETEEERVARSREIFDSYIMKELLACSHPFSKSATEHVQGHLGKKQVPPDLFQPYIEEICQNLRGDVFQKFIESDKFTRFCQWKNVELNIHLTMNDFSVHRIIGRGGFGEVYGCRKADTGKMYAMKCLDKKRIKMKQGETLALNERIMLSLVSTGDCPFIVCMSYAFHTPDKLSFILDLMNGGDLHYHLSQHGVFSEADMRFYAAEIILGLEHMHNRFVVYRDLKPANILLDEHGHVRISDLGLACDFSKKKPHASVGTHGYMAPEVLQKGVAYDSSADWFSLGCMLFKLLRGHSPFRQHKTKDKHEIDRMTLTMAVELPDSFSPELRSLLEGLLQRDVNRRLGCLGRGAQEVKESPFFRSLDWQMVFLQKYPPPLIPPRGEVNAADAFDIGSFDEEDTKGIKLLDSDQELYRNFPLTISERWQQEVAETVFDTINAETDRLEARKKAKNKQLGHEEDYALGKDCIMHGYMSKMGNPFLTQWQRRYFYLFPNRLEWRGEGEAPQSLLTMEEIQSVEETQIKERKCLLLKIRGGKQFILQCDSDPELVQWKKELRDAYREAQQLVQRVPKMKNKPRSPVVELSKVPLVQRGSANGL
Experiment [10] has as its target AP-2 complex subunit beta (Homo sapiens) (UniProt P63010). In words: inhibitors of arrestin peptide binding to AP2, pilot screen, biochemical, validation set, GST-AP2 beads, flow cytometry (AID 504541).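 Note: AP2 carries R879A mutation and is captured from E. coli lysate; bead-bound FITC arrestin peptide fluorescence measuring arrestin peptide binding to AP2; 0% = DMSO wells and 100% = excess unlabeled arrestin peptide control.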 Particulars: FITC arrestin peptide, at 10 µM, stronger effect = higher value, AP2 beta2 appendage fragment, R879A mutant.
Experiment [11] in a line: yeast V-ATPase proton transport modulators, S. cerevisiae, pHLuorin, HTS validation (AID 504600; in the data active = response above about 15%;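 note: plate controls were DMSO for no effect and reference compound for full effect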). Particulars: S. cerevisiae pHLuorin cytosolic pH, at 10 µM, stronger effect = higher value.
In experiment [12] the test system is anti-desmoglein-3 scFv antibody binding to human DSG3. In words: inhibitors of anti-DSG3 scFv binding to DSG3, pilot screen, biochemical, validation compound set, bead-based, flow cytometry (AID 588368;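 active = binding below the plate cutoff, the plate median minus 3 SD, with a reading above zero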;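 note: signal is the median channel fluorescence of bead-bound GFP antibody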). Particulars: Protein G beads, DSG3-Fc, scFv-GFP binding, at 10 µM, stronger effect = lower value.
A short description of experiment [13]: inhibitors of fungal efflux pumps CDR1, CDR2, MDR1, pilot screen, validation compound set, multiplex, phenotypic (AID 588506;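 active = efflux inhibition above 0.42, the validation set average plus 4 SD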;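 note: Nile Red retained in cells so higher fluorescence means more efflux inhibition; 0 = negative control wells and 1 = enniatin B 25 µM full block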). Particulars: S. cerevisiae pump-expressing triplex, Nile Red efflux flow cytometry; at 10 µM; stronger effect = higher value; the pumps come from Candida albicans.
In experiment [14] the target is ATP-binding cassette sub-family B member 6 (Homo sapiens) (UniProt Q9NP58). The experiment in a line: ABCB6 transporter inhibitors, pilot screen, K562-ABCB6 cells, flow cytometry, validation set (AID 588550;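 active = inhibition above the screen-wide mean plus 3 SD, about 51%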;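 note: 0% = DMSO wells and 100% = benzethonium chloride 70 µM positive control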). The following applies: K562-ABCB6 porphyrin accumulation, 1 h, at 10 µM, stronger effect = higher value.
Chain of ATP-binding cassette sub-family B member 6 (Homo sapiens) (Q9NP58 whole entry, looked up): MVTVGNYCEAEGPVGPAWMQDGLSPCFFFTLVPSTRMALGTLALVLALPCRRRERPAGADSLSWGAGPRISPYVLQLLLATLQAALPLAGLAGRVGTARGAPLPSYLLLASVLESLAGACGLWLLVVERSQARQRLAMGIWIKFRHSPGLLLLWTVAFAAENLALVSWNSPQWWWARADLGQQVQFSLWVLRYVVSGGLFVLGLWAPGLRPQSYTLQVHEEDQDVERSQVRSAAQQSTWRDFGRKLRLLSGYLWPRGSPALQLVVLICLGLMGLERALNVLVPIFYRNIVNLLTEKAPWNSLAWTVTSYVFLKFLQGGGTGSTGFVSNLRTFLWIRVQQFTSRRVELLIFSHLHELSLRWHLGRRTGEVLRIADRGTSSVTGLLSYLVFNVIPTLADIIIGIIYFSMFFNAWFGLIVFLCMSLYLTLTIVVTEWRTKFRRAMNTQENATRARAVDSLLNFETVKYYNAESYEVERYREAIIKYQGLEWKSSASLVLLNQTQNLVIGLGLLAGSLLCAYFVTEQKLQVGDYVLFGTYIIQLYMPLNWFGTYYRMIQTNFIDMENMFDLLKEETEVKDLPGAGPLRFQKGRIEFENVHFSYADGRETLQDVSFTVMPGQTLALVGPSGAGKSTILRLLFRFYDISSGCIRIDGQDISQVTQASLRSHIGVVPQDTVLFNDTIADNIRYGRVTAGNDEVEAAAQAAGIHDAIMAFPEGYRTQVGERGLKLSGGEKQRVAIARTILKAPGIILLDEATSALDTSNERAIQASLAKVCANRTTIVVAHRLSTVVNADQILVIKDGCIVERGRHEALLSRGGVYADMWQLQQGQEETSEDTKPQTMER
Experiment [15] is described as follows: promoters of myeloid differentiation in arrested cells, primary screen, cell-based, GFP/MAC1 double positive, flow cytometry, validation set (AID 588685;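 active = differentiation response of at least 50%, scaled between solvent and reference control, from cells with both markers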;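 note: compound exposure lasts four days before antibody staining and flow analysis; 0% = DMSO wells and 100% = 5 µM fulvestrant positive control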). The following applies: ER-HoxA9 marrow cells, stronger effect = higher value, normalized: vehicle 0, fulvestrant 100.

Records with an inconclusive call do not appear. Calls of active or inactive are those of the source.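 Rule for the calls, unless noted: active = inhibition above 54%, about 3 SD of non-fluorescent compounds; inactive = the rest.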

The values that follow come from PubChem BioAssay.

Chain of AP-2 complex subunit beta (Homo sapiens) (P63010 whole entry, looked up, the tested form may be a part, one chain of several): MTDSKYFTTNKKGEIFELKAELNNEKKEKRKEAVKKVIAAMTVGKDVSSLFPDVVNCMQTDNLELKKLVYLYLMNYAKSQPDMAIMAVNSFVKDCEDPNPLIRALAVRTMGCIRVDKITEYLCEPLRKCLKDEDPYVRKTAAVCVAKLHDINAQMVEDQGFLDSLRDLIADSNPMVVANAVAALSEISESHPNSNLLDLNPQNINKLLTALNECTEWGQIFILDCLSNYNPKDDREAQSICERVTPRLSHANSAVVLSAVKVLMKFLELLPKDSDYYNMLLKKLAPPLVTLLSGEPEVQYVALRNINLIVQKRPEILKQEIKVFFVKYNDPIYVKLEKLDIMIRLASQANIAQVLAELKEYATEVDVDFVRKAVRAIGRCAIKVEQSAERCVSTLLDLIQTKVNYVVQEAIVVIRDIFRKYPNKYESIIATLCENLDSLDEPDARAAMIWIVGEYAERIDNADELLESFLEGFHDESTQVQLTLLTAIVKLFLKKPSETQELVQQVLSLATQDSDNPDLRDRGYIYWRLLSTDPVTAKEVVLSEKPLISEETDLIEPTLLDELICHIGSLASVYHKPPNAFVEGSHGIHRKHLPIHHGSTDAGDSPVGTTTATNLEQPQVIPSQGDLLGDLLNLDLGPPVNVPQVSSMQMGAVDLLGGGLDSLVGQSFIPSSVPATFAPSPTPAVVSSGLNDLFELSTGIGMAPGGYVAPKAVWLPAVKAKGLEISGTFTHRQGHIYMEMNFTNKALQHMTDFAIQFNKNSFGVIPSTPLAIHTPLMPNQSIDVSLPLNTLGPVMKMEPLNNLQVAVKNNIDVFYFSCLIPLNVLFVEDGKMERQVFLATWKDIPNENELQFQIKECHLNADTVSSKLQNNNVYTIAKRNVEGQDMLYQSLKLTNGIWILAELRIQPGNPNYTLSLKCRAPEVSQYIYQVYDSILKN

As for `CC(=O)O[C@H]1CSC[C@H]1NC(=O)c1ccccc1`, the percent of DMSO control GFP in experiment [1] is 101% (inactive). Further, the values for the GFP response vs DMSO in experiment [2] and in experiment [4] were 91.8% (inactive) and 102% (inactive), respectively. For the same compound, the percent response of DMSO control in experiment [3] is 106% (inactive). The GFP response, % of DMSO in experiment [5] is 101% (inactive). Also, the double positive events in [6] was determined as 60.9%. In addition, in [6], the vesicle binding response is 233% (inactive). The inhibition – broadly, the change of the read-out against control, counted positive when it falls – in experiment [7] was -7.7% (inactive); in experiment [10] it was -16.1% (inactive); in [14], 12% (inactive). Also, the superoxide response (% of plate) in experiment [8] is 104% (inactive). For the same compound, in [9], the aptamer binding inhibition is -6% (inactive). The response in experiment [11] is -9.38% (inactive). The binding (% of control) in [12] was 102% (inactive). Moreover, in [13], the efflux inhibition (fraction of control) is -0.28 (inactive). The differentiation response in [15] is -13.1% (inactive).
For `CCCN(CCC)S(=O)(=O)c1ccc(C(=O)O)cc1`, the percent of DMSO control GFP in [1] is 101% (inactive). Besides, the figures for the GFP response vs DMSO in [2] and in experiment [4] were 107% (inactive) and 124% (inactive), respectively. For the same compound, the percent response of DMSO control in experiment [3] was 96.9% (inactive). Also, the GFP response, % of DMSO in experiment [5] was 104% (inactive). The compound further showed a double positive events in experiment [6] of 56.2%. For the same compound, the vesicle binding response in experiment [6] was 170% (inactive). The inhibition in experiment [7] is 1.62% (inactive); in experiment [10], -3.49% (inactive); in experiment [14], 4% (inactive). The superoxide response (% of plate) in experiment [8] was 104% (inactive). Also, in experiment [9], the aptamer binding inhibition was 1% (inactive). Besides, the response in experiment [11] is 0.87% (inactive). Besides, the binding (% of control) in experiment [12] is 99.3% (inactive). In [13], the efflux inhibition (fraction of control) is -0.05 (inactive). Besides, the differentiation response in [15] is -24.4% (inactive).
`CC(C)NCC(O)COc1ccc(CCOCC2CC2)cc1` (centres undefined): in [1], the percent of DMSO control GFP is 103% (inactive). In addition, the figures for the GFP response vs DMSO in [2] and in experiment [4] were 102% (inactive) and 111% (inactive), respectively. The percent response of DMSO control in [3] is 109% (inactive). For the same compound, the GFP response, % of DMSO in experiment [5] is 108% (inactive). This compound also came in with a double positive events in [6] of 63.7%. In experiment [6], the vesicle binding response is 215% (inactive). The figures for the inhibition in experiment [7], in experiment [10] and in experiment [14] were -10.5% (inactive), -20.5% (inactive) and -3% (inactive), respectively. For the same compound, the superoxide response (% of plate) in experiment [8] is 93.3% (inactive). In addition, in [9], the aptamer binding inhibition is -6% (inactive). Also, the response in experiment [11] was 9.7% (inactive). Also, the binding (% of control) in experiment [12] was 103% (inactive). Further, the efflux inhibition (fraction of control) in experiment [13] is 0.03 (inactive). In experiment [15], the differentiation response was 7.13% (inactive).
Consider `COc1ccc(-c2[nH]ncc2C=O)cc1OC`, for which the percent of DMSO control GFP in experiment [1] is 99.3% (inactive). The GFP response vs DMSO in experiment [2] is 96.9% (inactive); in experiment [4], 91.3% (inactive). Also, the percent response of DMSO control in experiment [3] is 106% (inactive). Moreover, the GFP response, % of DMSO in [5] was 95.8% (inactive). Also, in [6], the double positive events amounted to 52%. In experiment [6], the vesicle binding response is 201% (inactive). Besides, the inhibition in experiment [7] is -1.17% (inactive); in experiment [10] it was 11.3% (inactive); in [14] it was 8% (inactive). In experiment [8], the superoxide response (% of plate) was 93.7% (inactive). Moreover, the aptamer binding inhibition in experiment [9] was 2% (inactive). In addition, the response in [11] is 3.37% (inactive). The binding (% of control) in experiment [12] was 101% (inactive). Also, the efflux inhibition (fraction of control) in [13] was -0.12 (inactive). Further, the differentiation response in [15] was -11.5% (inactive).
